In ChEMBL document CHEMBL3988442, “University of Dundee, Small-Polar-MMV Screening Library” (2021):
Out of some 48,000 compounds screened, about 13,000 (27%) showed an effect of 50% or more. This is one part of the list.

Tested on: Wolbachia pipientis
Experiment: Anti-Wolbachia Cell-Based Screen
Assay type: functional
Parameters: scale not given: in the data most compounds retested in dose-response had high values
Settings: 5 µM

Compound	Percent Effect [%]
COCCN(Cc1ccoc1)C(=O)c1c(F)cccc1Cl	-1.026
CCOc1ccccc1CC(=O)N1C[C@@H](C(=O)O)[C@H](c2ccncc2)C1	102.2
NC(=O)COc1ccc(CN2CCC3(CC2)[C@H](O)C[C@@H]3O)cc1Cl	17.24
CN(C(=O)COC1CCCC1)C1CCN(CC2CCOC2)CC1 (centres undefined)	-27.33
CC(C)CN(C)S(=O)(=O)c1ccc(Cl)cc1C#N	-10.78
Cc1n[nH]c(C)c1-c1cc(-c2cc[nH]c2)nc(N)c1C#N	123.5
Cc1cnc(C)c(N2CCN(Cc3ccc(C)c(C)c3)CC2)n1	-24.43
Fc1cc(F)cc(CN2CCC(c3cc4ncccc4cn3)CC2)c1	115.3
Cc1cccc(C(=O)N2CCc3c(COCC4CC4)cncc3C2)n1	-8.984
Cc1ccc(C(=O)NCCC2CCN(C)CC2)cc1N(C)S(C)(=O)=O	-13.52
CCCc1nc(C(=O)N2CCN(S(=O)(=O)CC)CC2)cs1	13.9
Cc1nn(C)c2nc(N(CCN(C)C)CC3CCCO3)sc12 (centres undefined)	2.651
CC(C)CN1CCC2(CCN(Cc3nccs3)CC2)C1=O.O=C(O)C(F)(F)F	1.148
COCC1c2nnn(C)c2CCN1C(=O)Cc1ccccn1 (centres undefined)	111.4
Cc1cc(-c2cnc(N(C)C)nc2C2CCCCN2C(=O)C2CC2)on1 (centres undefined)	124.3
COc1cccc(CNc2c(C)cnc3c2c(=O)n(C)c(=O)n3C)c1	-20.05
COc1cc2c(nn1)CCN(Cc1noc(-c3ccccc3)n1)C2	-2.709
CC(=O)N1CC[C@@]2(O)CCCC[C@H]2[C@@H]1c1ccccc1	132.1
CCS(=O)(=O)N1CCCC2(COCCN(c3nnc(C)o3)C2)C1.O=C(O)C(F)(F)F (centres undefined)	-4.041
CCC(C(=O)NCCc1nc(C)cc(C(F)(F)F)n1)n1cccn1 (centres undefined)	110
CN1CC(C(=O)NCCc2ccc3c(c2)OCCO3)CC1=O (centres undefined)	92.09
Cc1ccc(S(=O)(=O)NCc2[nH]ncc2Br)cc1F	-12.16
CN(CCc1ncnn1-c1ccccc1Cl)C1CCS(=O)(=O)C1 (centres undefined)	107.4
CC[C@H](C)[C@H](N)C(=O)Nc1nc(-c2cnc(N(C)C)nc2)cs1	89.2
Cn1cc(N2CCCC(Oc3ccc(F)cc3Cl)C2=O)cn1 (centres undefined)	5.607
CN(Cc1ccc(F)cc1)C(=O)CN1CCOC(Cn2cccn2)C1 (centres undefined)	121.8

Compound	Percent Effect [%]
NC(=O)C(CNC(=O)Cc1ccsc1)Cc1ccc(F)cc1 (centres undefined)	90.7
Cn1ccc(C(=O)Nc2cccc(-c3ccc4c(c3)CCO4)n2)cc1=O	-14.88
CC(C)N(C)CCCNC(=O)c1cnn(C(C)C)c1C(F)(F)F	7.835
Cc1ccccc1OCC1CCCN(C(=O)CNC(=O)N(C)C)C1 (centres undefined)	1.963
O=C(O)C(F)(F)F.O=C(O)C(F)(F)F.O=S(=O)(NCC1OCCc2cn(Cc3ccccn3)nc21)C1CC1 (centres undefined)	3.652
CC(C)C1CN(S(=O)(=O)N2CCCC2)CCCN1Cc1ccc(F)cc1 (centres undefined)	-9.548
Cc1ccc(S(=O)(=O)Cc2noc([C@@H]3C[C@@H](O)CN3C)n2)cc1	-3.09
CC(=O)NCCSCCOc1cccc(Br)c1	-2.574
CN1CCN(Cc2nnc(C3CCN(CC4CC4)CC3)n2C)CC1	-21.66
CC(C)COC(C)C(=O)N1CCCCC1 (centres undefined)	22.01
O=C(CCc1cscn1)NS(=O)(=O)c1ccc2c(c1)CCC2	0.3885
CC(C)(C)C(=O)NS(=O)(=O)c1ccc(C#N)cc1C(F)(F)F	-4.514
NC(=O)NC(=O)CCN1CCC(C(=O)c2cc(F)ccc2F)CC1	-46.12
COc1ccccc1CC(NC(=O)N1CCC[C@@H]1CO)C(C)C (some centres undefined)	-5.452
CC(c1nc(C2CC2)no1)N1CCN(Cc2nnc(C3CC3)o2)CC1 (centres undefined)	142.3
CC(NC(=O)c1sccc1C1CC1)c1ccc2c(c1)CC(=O)N2 (centres undefined)	-4.532
CN1CCN(C(=O)N2CC[C@@](O)(c3ccccc3)[C@H]3CCCC[C@@H]32)CC1	-18.77
Cc1noc(-c2cccnc2N(C)Cc2ccc([S+](C)[O-])cc2)n1 (centres undefined)	9.143
Cc1ccc(OCCNC(=O)C(C)n2cncn2)cc1 (centres undefined)	-5.656
COCCN1CCCC(Cc2cnc(-c3c(C)nn(C)c3C)cn2)C1 (centres undefined)	161.1
O=C(CC1CC1)NCc1cc(=O)n2c(n1)CN(Cc1ccoc1)CCC2	68.76
Cc1nc(NCCc2ccc(Cl)cc2)cc(C(=O)N2CCCCC2)n1	24.03
CCC(O)CN(c1ccccc1)S(=O)(=O)c1cnc(C)s1 (centres undefined)	-3.963
CCOc1ccccc1CNC(=O)N1CCC(n2cncn2)CC1	121.4
CN(Cc1ccco1)c1ccc(-c2nccn2C)nn1	-4.631
CCCn1nc(-c2nc(COC)no2)ccc1=O	-14.93

Compound	Percent Effect [%]
COc1cccc(CN2CCCCCC2c2cccs2)c1O (centres undefined)	-12.69
CN1CCCc2cc(CNC(=O)c3ccncc3)ccc21	7.884
Cc1nc(COC(=O)c2cccc3c2OCCO3)cs1	117.7
Cc1ccc(C2CN(C(=O)NCc3nnc4ccccn34)CCO2)o1 (centres undefined)	-6.842
O=C(CO)N1CCCC2(CCN(c3ccsc3)C2=O)C1 (centres undefined)	-8.553
Cc1cnn(CC2CCCN2C(=O)c2cn(-c3ccccc3)nc2C)c1 (centres undefined)	-0.04653
O=C(O)C(F)(F)F.O=C(O)c1c(-c2ccoc2)ncc2c1CCN(C1CCOC1)C2 (centres undefined)	-27.15
Cc1noc(C)c1C(C)NC(=O)N1CCC(NC(=O)c2ccsc2)CC1 (centres undefined)	-3.825
CC(C)c1nc(CN(C)C(=O)CCS(=O)(=O)c2ccccc2)no1	-0.5439
Cc1ccc(-c2c[nH]c([C@@H]3COCCN3Cc3ncc[nH]3)n2)cc1	0.7932
Cc1nn(C)cc1CN1CCCC1c1cccc(Nc2nccs2)n1 (centres undefined)	88.47
O=C(NCc1cccnc1)C1=NOC2(CCN(S(=O)(=O)C3CC3)C2)C1 (centres undefined)	-5.335
CCCn1ncc(CN(Cc2ccsc2)Cc2ccco2)c1C	-9.54
Fc1ccc(CN2CCC(c3nccnc3-n3ccnc3)CC2)cc1	-7.393
COc1cccn(CC(=O)N(C)CCOc2cc(C)cc(C)c2)c1=O	-7.697
Cn1ccnc1C1c2nc[nH]c2CCN1Cc1cccnc1 (centres undefined)	3.917
CC(C)N1CCC(c2cnc(-c3cncnc3)cn2)CC1	77.04
c1ccc2[nH]c(C3CCN(Cc4nc(C5CC5)no4)CC3)cc2c1	8.105
COc1ccccc1CC(=O)NS(=O)(=O)c1cncc(Br)c1	1.416
COc1cc(OC)cc(C(=O)NCCCNc2ncccn2)c1	15.23
CNC(=O)c1cccc(CCNc2ccccn2)c1	-20.45
CCOc1ccc(CC(=O)N2CCN(c3nccn3C)CC2)cc1.Cl	-3.351
Oc1ccc(-c2c(-c3ccccc3)ncn2C2CCNC2)cc1 (centres undefined)	5.17
O=C(NCCCOCC1CC1)Nc1ccc(F)cc1	3.334
COc1ccc(C2OC(COc3ccccc3Br)=NN2C(C)=O)cc1 (centres undefined)	-8.819
COCC1CN(CC2CCOCC2)Cc2cn(CC3CCCC3)nc21 (centres undefined)	-7.587

Compound	Percent Effect [%]
Cc1nccc(NCc2cncc3c2CCN(S(C)(=O)=O)C3)n1.Cl	65.34
CN(C)c1nccc(N(C)Cc2nc3ccccc3n2C)n1	-8.65
CC1(C)CNC(=O)CN(C(=O)Cc2ccccc2)C1	98.91
Cc1cccc(CC2COCCN(Cc3nccn3C)C2)n1 (centres undefined)	119.1
CC(CN1CCCCCC1)NCc1nncn1C1CCCCC1 (centres undefined)	-0.3524
Cc1occc1C(=O)N1CCOC2(CCCC2)C1	0.5411
Cc1ccccc1CNc1nc(O)cc(C2CC(=O)N(C)C2)n1 (centres undefined)	-5.04
C[S+]([O-])c1nncn1CCc1ccccc1 (centres undefined)	-4.603
CS(=O)(=O)c1ccc(NC(=O)N2C[C@H](O)[C@@H](N3CCOCC3)C2)cc1	-0.5097
CC(=O)N1CCc2[nH]cnc2C12CCN(C(=O)CCn1cccn1)CC2	-18.33
O=C(Nc1ccccc1)N1C(CO)[C@]2(O)CC[C@H]1CC2 (some centres undefined)	93.37
Cc1c[nH]c(CN(C)C(C(=O)O)c2c(F)cccc2Cl)n1 (centres undefined)	11.8
CCS(=O)(=O)N1CCC2(CCN(Cc3cccc(OC)c3)CC2)CC1.O=C(O)C(F)(F)F	-27.27
CC(=O)NC1CCCN(C(=O)NCc2ccc(-c3ccn[nH]3)cc2)C1 (centres undefined)	11.01
CCn1nc(C)cc1C(=O)N1C[C@@H]2C[C@@H](c3nc(C)cs3)O[C@@H]2C1	100.8
Cc1ccc2c(n1)N(Cc1cccnc1)CCN(C(=O)C1CC=CC1)C2	112.8
CN1CCN(C2CCN(Cc3ccc(Cl)s3)CC2)C1=O	-8.107
COc1ccc2c(c1)C(=O)N(C)C1(CCN(C(=O)OC(C)(C)C)CC1)N2	-17.46
COc1ccc(S(=O)(=O)NC(=O)COC2CCCC2)cc1	110.1
CN1CCN(C[C@@H]2CN(C(=O)c3ccccc3C#N)C[C@@H]2CO)CC1	6.523
CC(C)SCC(=O)NCc1cc2n(n1)CCCN(C1CCCCC1)C2	96.57
NC(=O)NC(=O)CN1CCN(CC2CC2)c2ccccc21	-3.453
Cn1cc(CN2CC[C@@H]3[C@@H]2CCN3Cc2ccc3c(c2)OCO3)cn1.O=C(O)C(F)(F)F.O=C(O)C(F)(F)F	-8.648
CNC(=O)CN1CCN(C(=O)Nc2ccc(Cl)cc2F)CC1	0.4531
COCC(C)NC(=O)CCSc1ccc(F)cc1 (centres undefined)	4.419
C1CCc2nnc(CNc3nc(C4CC4)nc4c3CCNCC4)n2CC1	99.26
